Screening results (PubChem BioAssay)
Rows were chosen to be rich in hits. Some 2.8% of all compounds tested hit in one or more screens of this group.
PI5P4K alpha inh: blocks human PI5P4K alpha kinase activity. P48426. PI5P4Kalpha enzyme, ADP-Glo luminescence, 60 min; hits give low values. max response, %. actives 1.2% (n = 330,000); active = max response of -50% or lower; inconclusive = between -30% and -50%; inactive = -30% or higher; also: value at the top dose of about 77 µM
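Luminescence from ADP-Glo served as readout of PI5P4Kalpha activity in a qHTS format. Reaction: enzyme, substrate, compound, ATP at 5 microM final, 60 min at RT.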
Pol iota inh: blocks human DNA polymerase iota activity; Q9UNA4; Pol iota fluorescent replication assay, 10 min; Potency, µM (titrated, usually from 115 µM), usual class: inhibitors; actives 1% (n = 390,000); AID 588590
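Pol iota at 10 nM preincubated 15 min with compounds at room temperature; reaction started with fluorescent substrate, 50 nM final. Fluorescence read kinetically at 0 and 10 min; buffer-only wells as negative control.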
Pol beta inh: inhibitors of human DNA polymerase beta | Potency, µM (highest dose often 114 µM), hits mostly inhibitors | actives 1.3% (n = 340,000) | P06746 | Pol beta primer extension/strand displacement, fluorescence kinetic | AID 485314
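Preincubation: enzyme (10 nM) with compound, 15 min, RT. Reaction: substrate added to 50 nM final. Reads: 0 and 10 min. Analysis: normalized, Hill fit.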
POLK inh: inhibitors of human DNA polymerase kappa; Q9UBT6; purified Pol kappa, fluorescent DNA synthesis assay, 10 min; Potency, µM (series often up to 107 µM), hits mostly inhibitors; actives 0.53% (n = 400,000); AID 588579
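Kinetic fluorescence readout at 0 and 10 min followed reaction start with substrate at 50 nM final. Beforehand, enzyme (10 nM Pol kappa) stood 15 min with compound at room temperature; buffer-only wells were negative controls.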
POLH inh: inhibitors of human DNA polymerase eta. Q9Y253. recombinant Pol eta, fluorescent DNA replication assay. Potency, µM (doses to about 114 µM), most hits filed as inhibitors. actives 1.2% (n = 390,000)
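Pol eta (10 nM) was preincubated with compounds for 15 min at room temperature, after which fluorescent replication substrate (50 nM final) was added to start the reaction. Fluorescence was read kinetically at 0 and 10 min.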
WRN inhibitor: blocks human WRN helicase | Potency, µM (titrated, usually from 114 µM), actives largely listed as inhibitors | Q14191 | WRN helicase unwinding, fluorescent forked duplex, kinetic | actives 0.46% (n = 360,000); also: nearly all actives have a fitted effect of over 55% in size
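WRN at 20 nM final preincubated with compound 15 min at room temperature; reaction started with 100 nM fluorophore/quencher forked duplex oligonucleotide and 2 mM ATP final. Unwinding followed kinetically by red fluorescence (ex 525, em 598 nm).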
Of the large screens only hits and unclear results are named; the others gave an inactive call. Unless noted, calls follow the shape of the dose curve; as a rule, active = well fitted curve in the direction sought with a large enough effect; inconclusive = small, poorly fitted or top-dose-only effect, or another doubt; inactive = no such curve, though single readings can be large; an effect the other way counts as inactive or inconclusive.

O=C(NCC1CCN(c2ccc(S(=O)(=O)N3CCOCC3)cc2)CC1)c1cccc(Cl)c1	none (no result: PI5P4K alpha inh)
COCCNC(=O)C1Cc2c(-c3cccc(NC(C)=O)c3)ccnc2O1 (stereo not given)	PI5P4K alpha inh inconclusive (no result: Pol iota inh, Pol beta inh, POLK inh, POLH inh)
Cc1c(N)cc(N)cc1C(=O)O	Pol iota inh 44.7µM, POLK inh 89.1µM
O=C1/C(=C\c2ccc(O)c(O)c2)SC(=S)N1Cc1ccccc1	PI5P4K alpha inh inconclusive, Pol iota inh 22µM, Pol beta inh inconclusive, WRN inhibitor 11µM
O=c1cc(O)n(C2CCCCCC2)c(=O)[nH]1	Pol iota inh inconclusive
Cc1ccc(S(=O)(=O)NC(=O)c2cc(C)n(-c3cc(S(=O)(=O)N4CCOCC4)ccc3N3CCCC3)c2C)cc1	Pol iota inh inconclusive, Pol beta inh inconclusive, POLH inh 89.1µM (no result: PI5P4K alpha inh)
CC/C(=C(/c1ccccc1)c1ccc(OCCN(C)C)cc1)c1ccccc1	none (no result: PI5P4K alpha inh, Pol iota inh, Pol beta inh, POLH inh, WRN inhibitor)
O=S(=O)(NCCc1cn2ccsc2n1)c1ccc(Cl)cc1	none (no result: PI5P4K alpha inh, WRN inhibitor)
NC1C(N)C(N)C1N (stereo not given)	none (no result: PI5P4K alpha inh, Pol beta inh, POLH inh, WRN inhibitor)
CC1CCC/C(=C\c2ccc(O)cc2)C1=O (stereo not given)	none (no result: Pol beta inh)
COc1ccc(-c2noc(-c3ccc(C)cc3Cl)n2)cc1OC	none (no result: PI5P4K alpha inh, WRN inhibitor)
CNC(=O)c1c(O)c2cccc3c2n(c1=O)CCC3	WRN inhibitor inconclusive
O=C1C(N2CCOCC2)=C(n2nnc3ccccc32)C(=O)c2ccccc21	Pol iota inh inconclusive, POLH inh 45µM
Cc1cccc(N2CC(C(=O)Nc3nnc(SCC(=O)Nc4nccs4)s3)CC2=O)c1 (stereo not given)	PI5P4K alpha inh inconclusive, Pol beta inh inconclusive, POLH inh inconclusive
Cc1cc(C)n2[nH]c(=O)c(N=Nc3ccc(S(N)(=O)=O)cc3)c2n1	none
COC(=O)CCCC1=CC2=CC(=O)C(C)(OC(=O)c3cccs3)C(=O)C2=CN1C1CCCC1 (stereo not given)	Pol iota inh inconclusive
COc1ccc(-c2cc(-c3ccc(Cl)cc3)c(C#N)c(SCC(=O)O)n2)cc1	Pol beta inh 32µM
COc1ccc(C(=O)COC(=O)[C@H](C)Nc2ccc(C(F)(F)F)cc2[N+](=O)[O-])c(OC)c1	PI5P4K alpha inh inconclusive, Pol iota inh inconclusive, Pol beta inh 39.8µM, POLH inh inconclusive
CCOc1ccc(-c2nnc(SCC(=O)Nc3ccc4c(c3)c3ccccc3n4CC)n2N)cc1	Pol iota inh 50µM, Pol beta inh 40µM, POLH inh inconclusive
C=CCN(CC=C)c1cnn(-c2nc3ccccc3[nH]2)c(=O)c1Cl	Pol beta inh 0.22µM (no result: PI5P4K alpha inh)
O=C(COc1ccccc1[N+](=O)[O-])Nc1cc(Cl)ccc1C(=O)O	PI5P4K alpha inh -55
COc1cccc(C(=O)NCC2CCN(c3ccc(S(=O)(=O)N4CCOCC4)cc3)CC2)c1	Pol beta inh 40µM
Cc1ccc(C)c(NC(=O)Cn2c(=O)nc(-c3ccccc3)c3ccccc32)c1	POLH inh inconclusive (no result: PI5P4K alpha inh, WRN inhibitor)
CCCCn1c(N)c(N(CCC(C)C)C(=O)COC(=O)c2ccc([N+](=O)[O-])s2)c(=O)[nH]c1=O	Pol iota inh 79µM, POLH inh inconclusive (no result: Pol beta inh)
Cc1ccc2c(/C=C/c3ccc(N(C)C)cc3)ccnc2c1	none (no result: PI5P4K alpha inh, Pol beta inh, POLH inh, WRN inhibitor)
CC1CCN2c3ccccc3CC3(C(=O)OC(C)(C)OC3=O)C2C1 (stereo not given)	Pol iota inh inconclusive (no result: PI5P4K alpha inh, Pol beta inh, POLH inh, WRN inhibitor)
O=C(O)/C(=N/NC(=O)c1ccc(Cl)cc1)c1ccccc1	Pol beta inh 25µM
O=C(c1nnsc1S(=O)(=O)c1ccc(Cl)cc1)N1CCOCC1	none
